Compound activity (PubChem)
A selection: hits, their analogues and other compounds. The true share with any hit is near 2.9%.
D3 antag = antagonists of human D3 dopamine receptor | 2.5% of 360,000 active | D3R cells, DiscoveRx beta-arrestin luminescence, antagonist mode; hits give low values | max response, negative = inhibition, % | P35462 | AID 652054; in the data active means max response below about -50%; inconclusive means no clear call, values can overlap the other calls; further: on the % scale 0 is the no-effect control and ±100 the full control effect
Target sequence (P35462 whole entry, looked up): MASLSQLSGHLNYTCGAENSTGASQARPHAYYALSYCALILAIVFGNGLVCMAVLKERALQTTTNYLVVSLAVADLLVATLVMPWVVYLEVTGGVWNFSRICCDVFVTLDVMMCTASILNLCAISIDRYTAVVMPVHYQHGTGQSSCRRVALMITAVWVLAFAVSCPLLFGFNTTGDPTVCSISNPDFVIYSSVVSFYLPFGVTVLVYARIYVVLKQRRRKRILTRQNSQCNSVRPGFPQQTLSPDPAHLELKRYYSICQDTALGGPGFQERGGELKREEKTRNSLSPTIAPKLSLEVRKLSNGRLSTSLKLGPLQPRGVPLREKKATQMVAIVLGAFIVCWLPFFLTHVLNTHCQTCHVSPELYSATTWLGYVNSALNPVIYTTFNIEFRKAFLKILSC
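Cells plated overnight at 1500 cells/well, then exposed to library compounds with dopamine controls for 90 minutes at 37 degrees C. DiscoveRx reagent added for 30–60 minutes at room temperature; luminescence read, quantitative HTS format.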
Rango release inh = prevents RanGTP from dissociating the Rango-importin beta complex | Biochemical FRET Rango-importin beta, RanGTP-induced dissociation | Potency, µM (titrated, usually from 46.1 µM), for the others: at the highest dose activity change, negative = inhibition | 0.071% of 340,000 active | AID 540253; further: potency means the concentration at half of the fitted maximal effect; % of control where 0% means no effect; nearly all actives have a fitted effect of over 45% in size
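Compounds preincubate 5 min with complex of recombinant Rango and importin beta in PBS with 1 mM DTT. Ran (0.6 uM) loaded with 2 mM GTP plus 0.2 uM RCC1 starts dissociation; FRET is recorded 45 min later.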
DRD3 agonist = agonists of human D3 dopamine receptor; D3R DiscoveRx beta-arrestin cells, luminescence, 90 min; 0.58% of 410,000 active; AID 652048; P35462; max activation, %; in the data active means max activation above about 30%; further: 0% is about no effect
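Cells at 1500/well, incubated overnight, then treated with pinned compounds (dopamine as control) for 90 min at 37 degrees C. DiscoveRx reagent added for 30 - 60 minutes at room temperature; luminescence read.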
Rango complex inh = inhibitors of Rango-importin beta complex formation. Q14974. 0.031% of 340,000 active. Rango CFP/YFP FRET sensor + importin beta, 45 min. Potency, µM (titrated, usually from 92.2 µM), for inactives: at the highest dose inhibition of complex formation;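 further: potency means the concentration at half of the fitted maximal effect; 0% = DMSO wells and 100% = buffer wells lacking importin beta; nearly all actives have a fitted effect of over 15% in size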
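FRET biosensor (snurportin 1 IBB flanked by EYFP and cerulean), 50 nM, with compound 5 min, then 0.125 microM importin beta in PBS, 1 mM DTT, 0.02% Tween-20, 0.1% BSA. CFP/YFP ratio read after 45 min at room temperature; pre-read flags interference.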
PTAP TSG101 blk = blocks PTAP/TSG101 interaction to inhibit HIV-1 budding; Q99816; Fluorescence polarization, FITC-PTAP peptide / Tsg101 binding; Potency, µM (series often up to 115 µM), for the others: at the top dose activity change, negative = inhibition, hits mostly inhibitors; 340,000 tested, under 10 active; active means well fitted inhibition curve with a large enough effect in the main read-out, with a control signal flat, not every such curve was filed as active; inconclusive means small, poorly fitted or top-dose-only effect, or effect the other way, or a change in a side signal; inactive means no such curve, though single readings can be large or run the other way; further: potency means the concentration at half of the fitted maximal effect; % of control where 0% means no effect
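Compounds were pin-transferred onto Tsg101 binding domain (10 uM final) in HEPES pH 7.5 buffer, then FITC-PTAP peptide was added at 50 nM final. After 20 min at RT, polarization reported peptide displacement across a qHTS concentration series.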
Mm-Cpn inhibitor = blocks the Methanococcus maripaludis chaperonin Mm-Cpn. Potency, µM (doses to about 76.9 µM), inactives show at the highest dose activity, negative = inhibition, hits mostly inhibitors. AID 504842. 0.031% of 330,000 active. purified Mm-Cpn ATPase, ADP Transcreener TR-FRET; active means well fitted inhibition curve with a large enough effect; inconclusive means small, poorly fitted or top-dose-only effect; further: potency means the concentration at half of the fitted maximal effect; on the % scale 0 is the no-effect control and ±100 the full control effect; nearly all actives have a fitted effect of over 80% in size
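Purified archaeal Mm-CPN (25nM final) preincubated 10 min at 37degC with compound, then 10uM ATP for 30 min at 37degC; ADP measured by HTRF Transcreener TR-FRET; buffer 30 mM TRIS pH 7.4, 100mM KCl, 5mM MgCl2, 1mM DTT.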
Active calls of the source: *; ? = inconclusive; . = no result given; + = active, no number; [ ] = remark or other dose. Unless noted, the call rests on the fitted dose curve.

SMILES	D3 antag	Rango release inh	DRD3 agonist	Rango complex inh	PTAP TSG101 blk	Mm-Cpn inhibitor
O=C(NC1CCN(Cc2ccccc2)CC1)c1ccc2c(c1)OCCCO2	-57*	0%	-25	1%	-4%	-1%
N#C/C(=C\c1ccc(O)cc1)C(=O)NCC1CCCO1 (stereo not given)	.	.	5	.	.	.
CSc1ccc(CN(C)CC(=O)NCCc2ccccc2)cc1	-20	18%	-13	-3%	-6%	2%
Cc1ccc(C(=O)C2CCNCC2)cc1	-65*	-1%	-6	-4%	1%	-3%
O=C(Nc1ccc2oc(-c3cc(Br)ccc3Cl)nc2c1)c1cc2ccccc2o1	.	.	-15	.	.	.
S=C(c1ccc(Br)cc1)N1CCN(Cc2ccccc2)CC1	-78*	1%	-44	0%	0%	1%
O=C(NCCN1CCC(n2c(=O)[nH]c3ccccc32)CC1)c1ccc(Cl)cc1Cl	-92*	.	-15	.	.	.
COC(=O)c1c(-c2ccsc2)sc2ccc(-c3cc(OC)c(OC)c(OC)c3)cc12	49	11%	53*	-1%	0%	?
CCOC(=O)C1=C(CN2CCC(C)CC2)NC(=O)NC1c1ccc(Cl)cc1 (stereo not given)	-86*	7%	2	0%	-5%	-2%
COc1ccc(-c2c(C(=O)c3ccccc3)[nH]c(N)c2C(=O)c2ccccc2)cc1OC	-67*	.	-10	.	.	.
Cc1ccccc1NC(=O)OCc1ccccc1	7	20%	61*	1%	-2%	1%
CC1CCOC2(O1)C(=O)N(CN1CCN(c3ccccc3F)CC1)c1ccccc12 (stereo not given)	-54*	-7%	-8	0%	-3%	-9%
O=C(CN1C(=O)COc2ccc(S(=O)(=O)N3CCOCC3)cc21)Nc1ccc(F)c(Cl)c1	.	.	-17	.	.	.
COc1ccccc1-c1nc2c(c(SCC(=O)Nc3ccc(C)c(C)c3)n1)Cc1c(CO)cnc(C)c1O2	.	.	4	.	.	.
COc1ccc(-c2cc3c(=O)n(CC(=O)NCCCN4CCC(Cc5ccccc5)CC4)ncn3n2)cc1	-101*	9%	-23	3%	1%	2%
Cc1ccccc1C1C=C(c2ccc(Cl)cc2)Nc2nnnn21 (stereo not given)	.	.	-9	.	.	.
COc1ccc2c(COC(=O)c3cccc(S(=O)(=O)NCC(C)C)c3)cc(=O)oc2c1	46	-7%	32*	-2%	1%	-17%
O=C(Nc1ccc(F)cc1)c1oc2ccccc2c1NC(=O)C12CC3CC(CC(C3)C1)C2	.	.	5	.	.	.
CCOc1ccccc1NC(=O)C(=O)/C=C(\O)c1cc(OC)ccc1OC	-53*	7%	1	0%	-1%	-3%
CCc1cccc(C)c1NC(=O)CCS(=O)(=O)c1ccc2c(c1)oc(=O)n2C	.	.	-12	.	.	.
CC(C)(Oc1ccc(Cl)cc1)C(=O)NC1CCN(Cc2ccccc2)CC1	-82*	-15%	-28	-5%	-6%	-4%
CCOC(=O)Cn1c(=O)cc(-c2ccccc2)c2c(C)nn(C)c21	.	.	-12	.	.	.
CCc1ccc(S(=O)(=O)c2cn(CC)c3cc(N4CCCCC4)c(F)cc3c2=O)cc1	.	.	6	.	.	.
Cc1ccc(NC(=O)/C=C/c2ccc([N+](=O)[O-])s2)cc1	0	0.73µM*[inhibitor]	-4	-13%	-1%	1%
CCOc1cc(N2C(=O)CC3CS(=O)(=O)CC32)c(OCC)cc1NC(=O)c1ccccc1 (stereo not given)	-62*	-15%	-3	2%	0%	-1%
SMILES	D3 antag	Rango release inh	DRD3 agonist	Rango complex inh	PTAP TSG101 blk	Mm-Cpn inhibitor
COc1cc(/C=C/C(=O)c2ccc([N+](=O)[O-])o2)ccc1O	-98*	1%	-31	4%	-1%	1%
CCOCCCNC(=O)C(c1ccccc1)N(Cc1cccs1)C(=O)c1ccc(NC(C)=O)cc1 (stereo not given)	.	.	-5	.	.	.
O=C(O)CN(CCO)CCN(CC(=O)O)CC(=O)O	.	.	.	.	.	0%
CCCCOc1ccc(-c2cc(C(F)(F)F)c(C#N)c(SCC(=O)O)n2)cc1	-14	-21%	0	-2%	-28%	-1%
CCN1CCCC1CNC(=O)c1cc2c(OC)c(OC)c(OC)cc2[nH]1 (stereo not given)	-61*	-1%	-44	-2%	-4%	-3%
Oc1c(Br)cc(Br)cc1/C=N/N1CCN(Cc2ccccc2)CC1	-80*	-7%	-28	-3%	-4%	-3%
O=C1c2cccnc2C(=O)N1Cc1ccc2c(c1)OCO2	22	11%	41*	-1%	-4%	0%
COc1ccccc1NC(=O)CN(C)S(=O)(=O)c1cccc2cccnc12	5	-5%	0	-2%	-5%	1%
COc1ccc2c(c1)c(=O)c(C(=O)c1ccc(C)c(C)c1)cn2CC(=O)Nc1ccc2c(c1)OCCO2	.	.	3	.	.	.
COc1ccc(CNc2nc(NCc3ccc(OC)cc3)c3[nH]cnc3n2)cc1	73	12%	56*	-1%	1%	2%
CC(=O)c1ccc(NC(=O)CCn2cccn2)cc1	.	.	5	.	.	.
CCOc1cccc2c1OC1(C)CC2NC(=O)N1c1cccc(C(=O)NCc2ccccn2)c1 (stereo not given)	13	1%	-9	-2%	-1%	-1%
CCCCN1C(=O)C(CC(=O)NCCCCc2ccccc2)CC(C(=O)N2CCCCCC2)=C1C (stereo not given)	-52*	.	-11	.	.	.
O=C1C(=O)N(C2CCN(S(=O)(=O)c3ccc(F)cc3)CC2)CCN1Cc1ccccc1	.	.	1	.	.	.
CC(CN1CCCCC1)OC(=O)c1ccc2c(c1)OCO2 (stereo not given)	-15	8%	-18	-1%	0%	-3%
Cc1ccc(C)c(Cn2c(=O)n(Cc3ccc(C(=O)NC4CCN(Cc5ccccc5)CC4)cc3)c(=O)c3ccccc32)c1	.	.	-9	.	.	.
CCCN(CCC(=O)Nc1cc(OC)cc(OC)c1)CC1CC1	22	5%	-4	-1%	-3%	-3%
C/C=C(\C)C(=O)NCCN1C2=NC[C@H](C)N2C[C@@H]1Cc1ccc(OC)cc1	9	6%	-8	1%	-1%	.
Cc1nnc(SCC(=O)NCC2CCCO2)n1Cc1ccccc1 (stereo not given)	-8	-12%	78*	3%	-3%	-17%
COc1cc(C(Nc2ccccn2)c2ccc3ccc(C)nc3c2O)cc(OC)c1O (stereo not given)	?	8%	2	-1%	-1%	-3%
